Test system: VDR:RXRa (NR concentration 270 nM, RXRa partner concentration 90 nM)
Assay: PBM binding z-score (relative to random genomic background probes); higher = stronger binding; sequences stand for … in GC…GCGATTGACAGCGTAGAATGAAGG
Method: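 Protein-binding microarray (Agilent 4x180K custom design, double-stranded 60-nt probes: 5' GC cap, 34-nt variable region, 24-nt constant primer region; full probe sequence given). Purified or IVT nuclear receptor:RXRα heterodimers (3:1 NR:RXRα, mostly 270:90 nM) or homodimers were incubated for 1 h in PBS with 2% milk and no ligand, then detected with Alexa488 antibodies. Fluorescence from o1-orientation probes (~5 replicates averaged) was converted to z-scores against 500 random hg19 background probes. Variable regions are seed direct-repeat (DR0–DR5) sites, all their single-nucleotide variants and half-site ablations.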

Row | Sequence | PBM binding z-score
1 | TCGAGTTGGTTAGGGGCATTCAGAATGGCGTCGA | 1.84
2 | CTCGAAAGGTCGTGCTCATGTGAGTATACCAAAC | 3.36
3 | CTCGAAAGGTCGGTTGAGGTGTGTATACGGATAA | 1.03
4 | ACAGACAGGTGATGGAGGTAACTCAGGCTATCAT | 0.681
5 | CCTAGCAGGCCAGGGTCGCTCAAGCATTTCGCTT | 0.8
6 | TTACCAAGCTGAAGGTCGTTGATCCCTCTGTAGA | 0.724
7 | TAGCCTAGGTCAGATCGGGCCAGTATACGCTATA | 0.518
8 | GCAACTGGGGCAAAGCAGGTTACCATAAGGTTGG | 0.361
9 | ACTATTAGTTGACTTAGGGCACCCGATACGACGC | 0.0637
10 | AGTCAAAGTGCAGGACGAGGTAACGTAAAGCACG | -0.0485
11 | ACTCGGAGGACAAAGGTCCGAGCTACGCCAGTGA | -0.323
12 | GCGACTGGGGCAAAGAAGGTTACCATAAGGTTGG | 0.733
13 | TCGAGTAGGGTAGGGGCATTCAGAATGGCGTCGA | 0.426
14 | CCGAGTATGTTATGGGGCATTCAGGCAACGGTGA | -0.0094
15 | CGTGCAAGGTCAAGGTCAGTGAAAGAGACTCGAA | 4.83
16 | TCTTGTAGATCAACAGGAGGTTAAGAATGATCGA | 0.56
17 | GTACCAAGGTGAATAGGTCGGTGATGAGTAGGCG | 0.312
18 | TCTATTAGTTGAAGGGGAACCGACGAGTCCGTTT | 1.13
19 | CGTGAAAGTTCAACTAAGGTAACGTAAAGCACGC | 4.46
20 | ATAGAAAGGTCGTGAGGTGAGTATACAGAAAGGC | 3.63

Row | Sequence | PBM binding z-score
21 | CGTCGAAGGTCATAGGAGGTCAGTGAAGACAGAT | 6.76
22 | CACACTAGGTCAAGGTCAAAGTCGGTTTGTGCCA | 5.17
23 | ATCGAAGGGTCGTGAGGTGAGTATACAGAAAGGC | 2.38
24 | GTACCAAGGTCAATAGGTCGTTGATGAGTAGGCG | 4.69
25 | TATACAGGGTTAAAGGCCAGAGTACGAATGTCGA | 2.09
26 | TCGAGTAGGTTCGTCGGGGCATTCAGCCAACATA | 1.79
27 | CGTCAAATTTCAACTAAGGTAACGTAAAGCACGC | 0.709
28 | TCTTGTAGATCAACAGGATGTTAAGAAAGATCGA | 0.149
29 | CCTCGGAGGACAACTGGAGGTCAGAGCTGCCAGA | 2.08
30 | AGAATGAGGTTATCCGTAGATCAGGGAAGAAAGT | 1.44
31 | ATATGTAGGTTAGCTGCGGTCATTCAGACTAGGC | 2.23
32 | CGTCCAAGGTCAATGCTTGGTCAGTGAAAGCATT | 3.69
33 | ATCTCTATGTAAAAGTTCAGTGAATCCCGAGGAT | 1.2
34 | TCTAGTTGGTCACGGAGGTCACTCACGACGGGTA | 5.6
35 | CTCGACAGGTCGGTTGAGGTGAGTATACGGATAA | 0.149
36 | CGTCCAAGATCAAGGTCAGTGAAAGAGACTCGAA | 1.62
37 | GATACAGGGTCAAGGCCAGGGTACGCGTATTGAT | 4.71
38 | CAGCCTAGGTTAGGGCCAGTATAGGAGGAACGTT | -0.611
39 | TCTATTCGTTGAAGGGCAACCGACGAGTCCGTTT | 1.08
40 | AATCGGAGGACAAAGGTCAGAGCTACGCCAGTGA | 3.23

— the supplement of paper PMC6555819
